Results filed as inconclusive are left out. The source made the active and inactive calls. The call rests on the fitted dose curve; in most records, active means well fitted curve in the direction sought with a large enough effect in the signal ratio; inconclusive means small, poorly fitted or top-dose-only effect, or a change in a side signal; inactive means no such curve, though single readings can be large or run the other way; the % refers to the signal ratio.
Molecular target: Tumor necrosis factor (Homo sapiens) (UniProt P01375)
Sequence (P01375 whole entry, looked up): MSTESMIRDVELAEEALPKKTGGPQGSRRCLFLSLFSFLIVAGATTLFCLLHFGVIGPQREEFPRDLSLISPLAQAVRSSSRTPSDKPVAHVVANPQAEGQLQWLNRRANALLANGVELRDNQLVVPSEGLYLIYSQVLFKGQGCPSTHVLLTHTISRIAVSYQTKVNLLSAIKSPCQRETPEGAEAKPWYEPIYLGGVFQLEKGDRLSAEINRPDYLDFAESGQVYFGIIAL
Experiment: qHTS assay to identify small molecules that stimulate Tumor Necrosis Factor-alpha (TNF-alpha) secretion (AID 651757)
Conditions: Human cells, HTRF 665/615 ratio; series mostly up to 92.2 µM
Source text: National Center for Advancing Translational Sciences [NCATS]
NIH Chemical Genomics Center [NCGC]
National Institutes of Environmental Health Sciences [NIEHS]
National Toxicology Program [NTP]
Tumor Necrosis Factor-alpha (TNF-alpha), a secreted cytokine, plays an important role in inflammatory diseases and immune disorders. TNF-alpha, a 17 kDa cytokine, is mainly secreted by activated macrophages and monocytes in response to several inflammatory and immunological stimuli. To study the effect of environmental chemicals on TNF-alpha secretion, a homogeneous TNF-alpha assay was developed using Time Resolved fluorescence (HTRF) technology based on Time Resolved Fluorescent Resonance Energy Transfer (TR-FRET) (Leister et al., Current Chemical Genomics, 5:21-29, 2011). This assay allows measuring TNF-alpha secreted from the cells in a 1536-well plate format.
THP-1 cells were dispensed at 3000 cells/5ul/well in 1536-well white solid plates. After addition of 23 nl of compound, positive controls and DMSO only, the assay plates were incubated at 37 C for 17 hrs, followed by addition of 5 uLof mixture of cryptate labeled and XL665 labeled anti-TNF-alpha antibodies. After the assay plates were incubated at room temperature for 3 hr, the plates were measured by an EnVision plate reader.

Row | SMILES | outcome
1 | COc1ccc2c(c1OC)C(=O)OC2C1c2cc3c(cc2CCN1C)OCO3 (configuration not stated) | inactive
2 | ClCC1CO1 (configuration not stated) | inactive
3 | COC1=CC(=O)O[C@@H](/C=C/c2ccccc2)C1 | inactive
4 | CC(C)CCON=O | inactive
5 | C[C@H]1CCC[C@H](O)CCCCCc2cc(O)cc(O)c2C(=O)O1 | inactive
6 | C[C@]12CCC(=O)C[C@@H]1CC[C@@H]1[C@@H]2CC[C@]2(C)[C@@H](O)CC[C@@H]12 | inactive
7 | ClC(Cl)(Cl)Cl | inactive
8 | O=[N+]([O-])c1ccccc1 | inactive
9 | Clc1ccccc1Cl | inactive
10 | O=C1CCO1 | inactive
11 | [O]=[Cd] | inactive
12 | NNC(N)=O | inactive
13 | C=CCN=C=S | inactive
14 | O=CC=O | inactive
15 | C[C@H]1CC[C@@H]2[C@@H](C)[C@H]3[C@H](C[C@H]4[C@@H]5CC=C6CC(O[C@@H]7O[C@H](CO)[C@H](O)[C@H](O[C@@H]8O[C@H](CO)[C@@H](O)[C@H](O)[C@H]8O)[C@H]7O[C@H]7O[C@@H](C)[C@H](O)[C@@H](O)[C@H]7O)CC[C@]6(C)[C@H]5CC[C@]34C)N2C1 (some centres not stated) | inactive
16 | CCCCCCCCOC(=O)c1ccccc1C(=O)OCCCCCCCC | inactive
17 | ClC=C(Cl)Cl | inactive
18 | O=C/C=C/c1ccccc1 | inactive
19 | S=C=S | inactive
20 | CC(C)(C)c1cc(O)ccc1O | inactive
21 | CCOC(=O)c1ccccc1C(=O)OCC | inactive
22 | [O]=[Cr](=[O])([OH])[O][Cr](=[O])(=[O])[OH] | inactive
23 | O=C1C=CC(=O)C=C1 | inactive
24 | CCCCCl | inactive
25 | O=C1C2CC=CCC2C(=O)N1SC(Cl)(Cl)Cl (configuration not stated) | inactive
26 | O=C(O)C(Cl)(Cl)Cl | inactive
27 | O=Cc1ccco1 | inactive

From PubChem BioAssay (NCATS)
